# The supplement of paper PMC12494721
# Structures can show the parent of a compound that is named as a salt.
# Test system: Ruminococcus gnavus DSM 108212
# Test: growth (OD595) fold change vs plate DMSO controls (fold change (ratio)); higher = more growth
# Details: incubation time: 27 h, anaerobic, 37 °C;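 for the amine columns active = adjusted P below 0.05 in both replicates with a change the same way and a mean fold change under 0.8 or over 1.25; inactive = the rest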
# Procedure, shortened: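 Anaerobic mGAM cultures in 96-well plates were grown for 27 h at 37 °C, and absorbance was then read at 595 nm. After blank and compound background correction with 20 µM compound solutions in water, a calibration factor of 5 gave OD. Growth is the fold change relative to the median of each plate's DMSO controls. Values are means of 2 biological replicates, with fold changes above 1.5 set to NA.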
row,SMILES,growth
1,C[C@@H](O)[C@H]1C(=O)N2C(C(=O)O)=C(S[C@@H]3CN[C@H](C(=O)N(C)C)C3)[C@H](C)[C@H]12 [Meropenem] (20 µM),0
2,CNCCC=C1c2ccccc2C=Cc2ccccc21 [Norcyclobenzaprine] (20 µM),1.09
3,CCCCS(=O)(=O)N[C@@H](Cc1ccc(OCCCCC2CCNCC2)cc1)C(=O)O [Tirofiban hydrochloride] (20 µM),1.11
4,OC[C@H]1O[C@@H](n2cnc3cncnc32)[C@H](O)[C@@H]1O [Nebularine] (20 µM),0.831
5,CC1(C)S[C@@H]2[C@H](NC(=O)[C@H](N)c3ccccc3)C(=O)N2[C@H]1C(=O)O [Ampicillin trihydrate] (20 µM),0
6,Oc1ncnc2[nH]ncc12 [Allopurinol] (20 µM),1.02
7,CC(C)(C)c1ccc(C(=O)CCCN2CCC(OC(c3ccccc3)c3ccccc3)CC2)cc1 [Ebastine] (20 µM),0.852
8,CCOC(N)=O [Urethane] (20 µM),1.08

# Test system: Klebsiella aerogenes DSM 30053
# Test: fold change of Histamine concentration vs plate DMSO controls (fold change (ratio)); higher = more amine produced, active = hit call of the paper (significant change in both replicates, either direction)
# Details: incubation time: 27 h, anaerobic, 37 °C
# Procedure, shortened: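 Amine values are fold changes relative to DMSO-only wells on the same plate. They derive from 27 h, 37 °C anaerobic mGAM cultures of four gut bacterial strains in 80 µL wells, dosed at 20 µM final, or 50 µM final for sweeteners. Extraction of the whole culture, LC–triple-quadrupole MS in dynamic MRM mode, external calibration curves and within-batch drift correction were used, with 2 biological replicates averaged.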
row,SMILES,fold change of Histamine concentration
1,CC(=O)[C@H]1CC[C@H]2[C@@H]3CC=C4C[C@@H](O)CC[C@]4(C)[C@H]3CC[C@]12C [Pregnenolone] (20 µM),1.06 (inactive)
2,CC(C(=O)O)c1ccc(N2Cc3ccccc3C2=O)cc1 (stereo not drawn) [Indoprofen] (20 µM),1.04 (inactive)
3,Cc1cc(O)c(C(=O)N[C@@H](C(=O)N[C@@H]2C(=O)N3C(C(=O)O)=C(CSc4nnnn4C)CS[C@H]23)c2ccc(O)cc2)cn1 [Cefpiramide] (20 µM),0.829 (inactive)
4,CC(C)=CCC1C(=O)N(c2ccccc2)N(c2ccccc2)C1=O [Feprazone] (20 µM),0.971 (inactive)
5,COC(=O)C1=C(C)NC(C)=C(C(=O)OCCN(C)Cc2ccccc2)C1c1cccc([N+](=O)[O-])c1 (stereo not drawn) [Nicardipine hydrochloride] (20 µM),0.982 (inactive)
6,COCCOC(=O)C1=C(C)NC(C)=C(C(=O)OC(C)C)C1c1cccc([N+](=O)[O-])c1 (stereo not drawn) [Nimodipine] (20 µM),0.947 (inactive)
7,NS(=O)(=O)c1cc2c(cc1Cl)N=CNS2(=O)=O [Chlorothiazide] (20 µM),1.05 (inactive)
8,CC(Oc1ccccc1)C(=O)N[C@@H]1C(=O)N2[C@@H]1SC(C)(C)[C@@H]2C(=O)O (stereo partly drawn) [Phenethicillin potassium salt] (20 µM),0.936 (inactive)
9,Cc1ccc(N(CC2=NCCN2)c2cccc(O)c2)cc1 [Phentolamine hydrochloride] (20 µM),0.97 (inactive)
10,CC1(C)O[C@@H]2C[C@H]3[C@@H]4C[C@H](F)C5=CC(=O)CC[C@]5(C)[C@H]4[C@@H](O)C[C@]3(C)[C@]2(C(=O)CO)O1 [Flurandrenolide] (20 µM),0.982 (inactive)
11,NS(=O)(=O)c1cc2c(cc1C(F)(F)F)NCNS2(=O)=O [Hydroflumethiazide] (20 µM),0.965 (inactive)
12,Nc1nc(/C(=C/CC(=O)O)C(=O)N[C@@H]2C(=O)N3C(C(=O)O)=CCS[C@H]23)cs1 [Ceftibuten] (20 µM),0.885 (inactive)
13,O=C(O)Cc1ccc(-c2ccccc2)cc1 [Felbinac] (20 µM),0.921 (inactive)
14,Nc1nnc(-c2cccc(Cl)c2Cl)c(N)n1 [Lamotrigine] (20 µM),0.977 (inactive)
15,Nc1nc(=O)c2nc(CNc3ccc(C(=O)N[C@@H](CCC(=O)O)C(=O)O)cc3)cnc2[nH]1 [Folic acid] (20 µM),0.93 (inactive)
16,Nc1ccc(S(=O)(=O)NC(=O)c2ccccc2)cc1 [Sulfabenzamide] (20 µM),0.998 (inactive)
17,CCC(=O)O[C@]1(C(=O)SCF)[C@H](C)C[C@H]2[C@@H]3C[C@H](F)C4=CC(=O)C=C[C@]4(C)[C@@]3(F)[C@@H](O)C[C@@]21C [Fluticasone propionate] (20 µM),1.04 (inactive)
18,CCOC(=O)[C@H](CCc1ccccc1)N[C@@H](C)C(=O)N1[C@H](C(=O)O)C[C@@H]2CCC[C@@H]21 [Ramipril] (20 µM),0.948 (inactive)
19,CO/N=C(\C(=O)N[C@@H]1C(=O)N2C(C(=O)OCOC(=O)C(C)(C)C)=C(/C=C\c3scnc3C)CS[C@H]12)c1csc(N)n1 [Cefditoren Pivoxil] (20 µM),0.988 (inactive)
20,NC[C@H]1O[C@H](O[C@H]2[C@H](O[C@@H]3O[C@H](CO)[C@@H](O)[C@H]3O)[C@@H](O)[C@H](N)C[C@@H]2N)[C@H](N)[C@@H](O)[C@@H]1O [Ribostamycin sulfate salt] (20 µM),0.975 (inactive)

row,SMILES,fold change of Histamine concentration
1,Brc1c(NC2=NCCN2)ccc2nccnc12 [Brimonidine L-tartrate] (20 µM),0.928 (inactive)
2,O=c1[nH]cnc2c1ncn2[C@H]1CC[C@@H](CO)O1 [Didanosine] (20 µM),0.958 (inactive)
3,NS(=O)(=O)Cc1noc2ccccc12 [Zonisamide] (20 µM),1.02 (inactive)
4,CN(C)CCC(c1ccc(Cl)cc1)c1ccccn1 (stereo not drawn) [Chlorpheniramine maleate] (20 µM),0.983 (inactive)
5,OCC(O)CN1CCN(c2ccccc2)CC1 (stereo not drawn) [Dropropizine] (20 µM),1.08 (inactive)
6,CC(=O)[C@H]1CC[C@H]2[C@@H]3CCC4=CC(=O)CC[C@]4(C)[C@H]3CC[C@]12C [Progesterone] (20 µM),0.893 (inactive)
7,CC(C)(C)NC(=O)[C@@H]1CN(Cc2cccnc2)CCN1C[C@@H](O)C[C@@H](Cc1ccccc1)C(=O)N[C@H]1c2ccccc2C[C@H]1O [Indinavir sulfate] (20 µM),0.966 (inactive)
8,c1ccc2c(c1)CCCC2C1=NCCN1 (stereo not drawn) [Tetrahydrozoline hydrochloride] (20 µM),0.99 (inactive)
9,O=[N+]([O-])c1ccc(O)c2ncccc12 [Nitroxoline] (20 µM),0.93 (inactive)
10,COCC(=O)O[C@]1(CCN(C)CCCc2nc3ccccc3[nH]2)CCc2cc(F)ccc2[C@@H]1C(C)C [Mibefradil hydrochloride] (20 µM),0.954 (inactive)
11,Nc1nc(Cl)nc2c1ncn2[C@H]1C[C@H](O)[C@@H](CO)O1 [Cladribine] (20 µM),0.841 (inactive)
12,CN(CCOc1ccc(CC2SC(=O)NC2=O)cc1)c1ccccn1 (stereo not drawn) [Rosiglitazone hydrochloride] (20 µM),0.998 (inactive)
13,C[C@@H](O)[C@H]1C(=O)N2C(C(=O)O)=C(S[C@@H]3CN[C@H](C(=O)N(C)C)C3)[C@H](C)[C@H]12 [Meropenem] (20 µM),0.214 (active)
14,CNCCC=C1c2ccccc2C=Cc2ccccc21 [Norcyclobenzaprine] (20 µM),0.997 (inactive)
15,CCCCS(=O)(=O)N[C@@H](Cc1ccc(OCCCCC2CCNCC2)cc1)C(=O)O [Tirofiban hydrochloride] (20 µM),0.975 (inactive)
16,OC[C@H]1O[C@@H](n2cnc3cncnc32)[C@H](O)[C@@H]1O [Nebularine] (20 µM),0.982 (inactive)
17,CC1(C)S[C@@H]2[C@H](NC(=O)[C@H](N)c3ccccc3)C(=O)N2[C@H]1C(=O)O [Ampicillin trihydrate] (20 µM),0.914 (inactive)
18,Oc1ncnc2[nH]ncc12 [Allopurinol] (20 µM),1.03 (inactive)
19,CC(C)(C)c1ccc(C(=O)CCCN2CCC(OC(c3ccccc3)c3ccccc3)CC2)cc1 [Ebastine] (20 µM),1.02 (inactive)
20,CCOC(N)=O [Urethane] (20 µM),1.03 (inactive)
